Compounds with a hit are over-represented: about 7.8% of the library has one in this group of screens.
HCMV inh: human cytomegalovirus inhibition | hit rate 4.5% among 410,000 | HFF cells, HCMV-luciferase reporter, 72 h; active compounds read low | AID 1259415 | activity change, negative = inhibition, % at 57.5 µM; in the data active = activity change below about -60%; inconclusive = no clear call, values can overlap the other calls; inactive = above about -39%
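After 16 h attachment at 37C, HFF cells received test compound and HCMV-luciferase (1 PFU/cell); reporter luminescence read 72 h later, data normalized against buffer-only and known inhibitor Salinomycin.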
VACV mCherry inh: inhibitors of vaccinia virus infection (mCherry reporter signal); hit rate 0.63% among 310,000; Potency, µM (highest dose often 36.5 µM), most hits filed as inhibitors; Vaccinia virus mCherry reporter infection, fluorescence; calls by dose curve; tested in A549 cells; also: nearly all actives have a fitted effect of over 35% in size
LASV entry inh: blocks Lassa virus binding to or entry into cells; Lassa virus pseudotype entry inhibition, cell reporter; Potency, µM (titrated, usually from 37.9 µM), most hits filed as inhibitors; hit rate 1.2% among 300,000; calls by dose curve; tested in HEK293 cells; also: nearly all actives have a fitted effect of over 50% in size
MARV entry inh: inhibitors of Marburg virus binding or cell entry; Marburg virus pseudotyped entry inhibition, cell reporter; Potency, µM (series often up to 37.8 µM), most hits filed as inhibitors; hit rate 1.8% among 300,000; AID 540276; calls by dose curve; tested in HEK293 cells
HCV inh: blocks hepatitis C virus. Huh7.5.1 HCVcc-Cre infection, luciferase reporter, 44 h. Potency, µM (top dose mostly 41.8 µM), actives largely listed as inhibitors. hit rate 3.4% among 340,000. AID 651820; active = well fitted inhibition curve with a large enough effect; inconclusive = small, poorly fitted or top-dose-only effect, or another doubt; inactive = no such curve, though single readings can be large or run the other way
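HCVcc-Cre virus at an moi near 0.5 was added right after compound to cells cultured 4 h from seeding (1,000 cells/well). Luciferase activity was determined 44 h later, 15 min after substrate addition at RT.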
Vaccinia Venus: inhibitors of vaccinia virus (Venus reporter) | Vaccinia virus Venus reporter expression, fluorescence | Potency, µM (doses to about 36.5 µM), usual class: inhibitors | hit rate 0.46% among 330,000 | AID 720580; calls by dose curve; tested in A549 cells; also: nearly all actives have a fitted effect of over 30% in size
Hits are given with their value; n = inactive; u = inconclusive; x = not tested or not shown; ! = not confirmed by another sample; [ ] = another dose, or the depositor's remark.

SMILES	HCMV inh	VACV mCherry inh	LASV entry inh	MARV entry inh	HCV inh	Vaccinia Venus
O=C(O)c1ccc(NC(=O)c2ccc(Cl)c(S(=O)(=O)N3CCCCCC3)c2)cc1	n	n	n	n	x	n
Cc1cc(NC(=O)c2cc(-c3ccc(Cl)cc3)on2)n(-c2ccccc2)n1	n	n	n	n	x	n
Cc1ccc(-n2c(C)cc(C(=O)NS(=O)(=O)c3ccc(C)cc3)c2C)cc1	n	n	n	n	n	n
S=C(NCC1CCCO1)N1CCN(c2nc(-c3ccccc3)cs2)CC1 (stereo not given)	n	u	u	u	10µM	n
Cc1cc(C(F)F)n2nc(C(=O)Nc3ccc(F)c(Cl)c3)nc2n1	u	n	n	u	x	n
CCNC(=O)/C(C#N)=C/c1c(N(Cc2ccccc2)Cc2ccccc2)nc2ccccn2c1=O	u	n	u	u	11.2µM	u
Cc1ccc(Sc2cc(C)nc(-c3ccccn3)n2)cc1	-76	n[7.34 µM]	u	n	u	n[7.34 µM]
COCCCNC(=O)c1nn(C)c2c1CS(=O)(=O)c1ccccc1-2	n	n	n	x	x	n
CCCc1ccc(OCc2ccc(C(=O)Nc3ccccc3C(=O)OC)o2)cc1	n	n	u	n	x	n
CC(=O)N1CCN(c2ccc(Oc3ncnc4sccc34)cc2)CC1	-75	x	n	n	u	x
CC(C)CCn1c(=O)c2sccc2n2c(CCCC(=O)NC3CCC(C)CC3)nnc12 (stereo not given)	n	n	n	x	x	n
C[n+]1cccc(Br)c1	x	n	x	x	x	n
COc1ccc(NC(=S)N(CCc2c(C)[nH]c3ccc(C)cc23)Cc2ccco2)cc1	n	n	u	u	u	u
COc1ccccc1NC(=O)CN1C(=O)c2cccc3cccc1c23	n	n	n	u	x	n
Cc1cc(C)c(NC(=O)CN2C(=O)C3(SCC(=O)N3c3ccc(F)cc3)c3ccccc32)c(C)c1 (stereo not given)	n	n	n	x	x	n
CCN1CCC(N[C@H]2C[C@@H](C(=O)NC)N(Cc3cccc4ccccc34)C2)CC1	x	n	x	x	x	n
C=C(C)CN(CC)c1nc(N)c2c(N)nc3c(c2c1C#N)CC(=O)N3C12CC3CC(CC(C3)C1)C2	-69	u	u	2.5µM	4µM	n
CCc1nnc(N/N=C/c2cc(C)c(C)cc2C)n1N	n	10µM	u	u	n	12.6µM
CCc1ccccc1NC(=O)COC(=O)c1c(C)nsc1NC	u	x	x	x	4.47µM	x
CCOc1ccc(S(=O)(=O)N(C)CCO)cc1-c1nc2c(C(C)(C)C)nn(C)c2c(=O)[nH]1	n	n	2.82µM	n	u	n
Cc1ccc([N+](=O)[O-])cc1Nc1nc(N2CCOCC2)nc(N2CCOCC2)n1	-70	n	n	u	n	n
O=C(O)CCCc1ccc(N(CCCl)CCCl)cc1	n	n	n	3.2µM!	n[8.37 µM]	n
O=C(N/N=C/c1cccs1)c1cccc(S(=O)(=O)Nc2ccc(Cl)cc2)c1	-65	u	n	n	n	u
COC(=O)[C@@](NC(C)=O)(Nc1ccccn1)C(F)(F)F	x	x	x	n	x	x
Cc1cc(C)c2cc(CN(Cc3ccco3)C(=O)NCc3ccccc3)c(=O)[nH]c2c1	n	n	u	2.8µM	u	u
SMILES	HCMV inh	VACV mCherry inh	LASV entry inh	MARV entry inh	HCV inh	Vaccinia Venus
O=C(c1ccc(CS(=O)(=O)c2c(Cl)cccc2Cl)o1)N1CCN(c2ccccc2)CC1	n	n	u	u	x	n
CC(C)C(=O)N1CCN(c2ccc(NC(=O)c3ccc4c(c3)OCCO4)cc2)CC1	n	n	n	n	n	n
COc1cccc(NC(=O)c2cc(-c3ccncc3)nc3c(C)cc(C)cc23)c1	n	n	u	u	10µM	n
CCn1c(C)cc(C(=O)CN2C(=O)c3ccccc3S2(=O)=O)c1C	u	n	1.4µM	u	n	n
CCS(=O)(=O)c1ccc(OC)c(Nc2ncc(-c3cccc(F)c3)o2)c1	x	x	n	x	x	x
NCCc1ccn[nH]1	-67.1	n	x	x	n	n
Cc1ccc(-n2ncc3c(NCCc4ccccc4)ncnc32)cc1	n	n	n	x	x	n
Brc1ccc(Nc2nc(-c3cccnc3)cs2)cc1	n	n	n	n	u	n
CCCNC(=O)c1c[nH]c2ccc(S(=O)(=O)N(C)c3ccc(OCC)cc3)cc2c1=O	u	x	u	u	22.4µM	n
COc1ccc(/C=C(/C#N)C(=O)Nc2cccc([N+](=O)[O-])c2)cc1C(=O)O	-102	n	n	n	u	n
CC(C)C(=O)NNC(=O)CSc1ncnc2c1cnn2-c1ccccc1Cl	-65	x	x	x	n	x
